In all, about 190,000 compounds went through this assay and about 810 (0.43%) were called active. Cut-off read from the data, not from the text of the source: active = inhibition above about 50%; inactive = the rest. The full list was thinned out, with actives kept by preference.
Biological target: Mannose-6-phosphate isomerase (Homo sapiens) (UniProt P34949)
Experiment: MPI enzyme activity inhibition – biochemical, fluorescence intensity, coupled assay, primary screen (AID 1209);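 note: plate controls were DMSO vehicle for no effect and wells lacking substrate for full effect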
Conditions: purified PMI enzyme, at 20 µM, stronger effect = higher value

Sequence of Mannose-6-phosphate isomerase (Homo sapiens) (P34949 whole entry, looked up): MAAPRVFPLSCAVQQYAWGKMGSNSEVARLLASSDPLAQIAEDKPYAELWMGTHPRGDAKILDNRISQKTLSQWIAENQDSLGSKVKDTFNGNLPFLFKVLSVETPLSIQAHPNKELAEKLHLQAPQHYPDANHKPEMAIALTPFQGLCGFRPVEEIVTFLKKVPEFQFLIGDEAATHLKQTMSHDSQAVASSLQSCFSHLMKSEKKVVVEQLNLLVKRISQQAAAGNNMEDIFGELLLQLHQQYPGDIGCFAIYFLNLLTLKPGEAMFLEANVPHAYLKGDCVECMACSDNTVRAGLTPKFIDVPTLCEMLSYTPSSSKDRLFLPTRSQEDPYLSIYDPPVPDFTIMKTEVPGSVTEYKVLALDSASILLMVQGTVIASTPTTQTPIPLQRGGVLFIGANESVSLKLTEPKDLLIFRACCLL

SMILES	inhibition
COc1cc(C(=S)N2CCCC2)cc(OC)c1O	17.5% (inactive)
O=C(NN1C(=O)C2C3C=CC(C3)C2C1=O)c1ccncc1 (stereo not given)	-0.6% (inactive)
Cc1ccnn1CC(=O)N/N=C/c1ccc2c(c1)OCO2	-2.6% (inactive)
Cc1ccccc1-c1cc(C(=O)Nc2sc(C)c(C)c2C(N)=O)c2ccccc2n1	19.7% (inactive)
O=C(NCC(=O)N(Cc1cccs1)C(C(=O)NC1CCCCC1)c1ccco1)c1ccco1 (stereo not given)	11% (inactive)
Clc1ss/c(=N\c2ccccn2)c1Cl	-30.7% (inactive)
Cc1cc(N/N=C\c2ccccc2)nc(-c2ccccc2O)n1	17.7% (inactive)
Cc1ccc(C(=O)N/N=C/c2ccc(-c3ccccc3[N+](=O)[O-])o2)cn1	52.2% (active)
Cc1ccc(-c2n[nH]c(=S)n2/N=C/c2ccncc2)cc1	-12% (inactive)
COc1cccc(CNc2ccc(S(N)(=O)=O)cc2)c1OC	6.1% (inactive)
COc1ccc2c(c1)c(=O)c(C(=O)c1ccc(C)cc1)cn2CC(=O)Nc1ccc(F)cc1	3.6% (inactive)
CN1CCc2nc3sc(C(=O)NCc4ccccc4)c(N)c3cc2C1	-30.8% (inactive)
c1ccc(CCc2nn3c(Cc4ccccc4)nnc3s2)cc1	38.2% (inactive)
Cc1cc2oc(=O)cc(CN3CCCc4ccccc43)c2cc1C	-11.2% (inactive)
CC1=NN(c2ccc(S(=O)(=O)O)cc2C)C(=O)C1	-63.6% (inactive)
c1ccc2[nH]c(N3CCOCC3)nc2c1	-5% (inactive)
COCCNC(=O)C(c1cccs1)N(C(=O)Cn1nnc2ccccc21)c1cccc(C(C)=O)c1 (stereo not given)	-2.6% (inactive)
CCN1CCN(S(=O)(=O)c2cc(OCC(=O)NC3CCCCC3)c(C)cc2Cl)CC1	11.7% (inactive)
COc1cc(OC)c(C2CC(=O)N3CN(C)CSC3=C2C#N)cc1OC (stereo not given)	59.9% (active)
COc1ccc(-c2csc(NC(=O)c3cc(=O)c4ccccc4o3)n2)cc1OC	-9.2% (inactive)
CN(CCO)c1cc(N2CCC3(CC2)OCCO3)c2nonc2c1[N+](=O)[O-]	6% (inactive)
CC(C)CC(c1nnnn1Cc1ccc2c(c1)OCO2)N1CCC(C(N)=O)CC1 (stereo not given)	7.2% (inactive)

SMILES	inhibition
COc1ccc(S(=O)(=O)N2CCOCC2)cc1OC	-10.5% (inactive)
O=C(/C=C/Sc1ccccc1)c1ccc(Cl)cc1	-10% (inactive)
CCC(C)(C)n1nnnc1C(c1cc2cc(C)ccc2[nH]c1=O)N1CCCc2ccccc21 (stereo not given)	44.4% (inactive)
CCOC(=O)c1ccc(NC(=O)CSCC(=O)OCC(=O)c2ccccc2)cc1	19.6% (inactive)
COc1ccc2sc(/C=C/c3ccccc3O)[n+](C)c2c1	4.3% (inactive)
CCOC(=O)c1c(-c2ccc(C)cc2)csc1/N=C/N(C)C	12.2% (inactive)
Cc1nc2ccc(Nc3nc4cc(S(=O)(=O)N5CCOCC5)ccc4o3)cc2s1	64.5% (active)
O=[N+]([O-])c1cc(-c2ncccn2)cs1	-13.4% (inactive)
Cc1nn(-c2ccccc2)c(N)c1Sc1cccc([N+](=O)[O-])c1	5.2% (inactive)
O=C(COc1ccc(Cl)cc1)NCC(=O)N/N=C/c1cccs1	2.8% (inactive)
COc1cc(/C=C2\SC(=Nc3ccccc3)N(CCc3c[nH]c4ccccc34)C2=O)ccc1OC(C)C(=O)O (stereo not given)	8% (inactive)
CC1(C)NC(=O)N(CCOCCOc2ccccc2-c2ccccc2)C1=O	-2.9% (inactive)
CCn1c(N)c(C(=O)NCC2CCCO2)sc1=S (stereo not given)	70.4% (active)
CCCCCCC1CC(=O)NC(=S)N1 (stereo not given)	4.8% (inactive)
CCOC(=O)c1sc(N(C)C(C)=O)nc1C	-2.3% (inactive)
CC1CCc2c(nc3ncnn3c2N2CCN(c3ccccc3)CC2)C1 (stereo not given)	-7.9% (inactive)
CN(C(=S)Nc1ccccc1)c1ccccc1	3.2% (inactive)
CCN1/C(=C/c2ccc3ccccc3[n+]2CC)C=Cc2ccccc21	15.5% (inactive)
CC(C)N1C(=O)S/C(=C/c2ccc(Sc3nc4ccccc4[nH]3)o2)C1=O	26.5% (inactive)
CN(Cc1cccnc1)Cc1cn(C)nc1-c1ccc(Oc2ccccc2)cc1	50.7% (active)
O=C(Cc1csc(NC(=O)c2ccccc2)n1)NO	67.6% (active)
N#Cc1c(NCCCO)nc(NCc2ccccc2)c2c1CCN(Cc1ccccc1)C2	56.3% (active)

SMILES	inhibition
Oc1c(C(c2ccccc2)N2CCCCC2)sc2ncnn12 (stereo not given)	-8.5% (inactive)
O=C(Cc1ccc(Cl)cc1Cl)NCC1(N2CCOCC2)CCCCC1	14.5% (inactive)
CCOC(=O)CSc1nc2ccc(S(=O)(=O)N3CCOCC3)cc2[nH]1	-11.2% (inactive)
COc1ccc2ccccc2c1C1CC(=O)N2CN(C3CCCCC3)CSC2=C1C#N (stereo not given)	25.9% (inactive)
Fc1ccc(NC(=S)Nc2cccc3cnccc23)cc1	10.9% (inactive)
CCOC(=O)c1c(NC(=O)Cn2cnc([N+](=O)[O-])n2)sc2c1CCCC2	18.4% (inactive)
COc1ccc(NC(=O)Nc2ccccc2SC)c(OC)c1	16.5% (inactive)
COc1cc(-c2nnc(SCc3ccccc3Cl)o2)cc(OC)c1OC	23.4% (inactive)
COc1ccc(-n2c(N)c(C(=O)NCC3CCCO3)sc2=S)cc1 (stereo not given)	6% (inactive)
N=C1C(c2ccccc2)=C(O)CN1c1cccc(S(N)(=O)=O)c1	10.1% (inactive)
O=[n+]1c2c(n([O-])c3cc(F)ccc31)CCCC2	5.7% (inactive)
CCc1cccc2c(C(=O)Cn3nnc(-c4ccc(OC)c(OC)c4)n3)c[nH]c12	13.9% (inactive)
O=C(O)CCC(=O)N1CCN(c2ccc(C(=O)c3ccc(F)cc3)cc2)CC1	2.5% (inactive)
Oc1cc(-c2ccccc2)c2ccccc2c1	82.6% (active)
CCCC(=O)Nc1ccc(C(=O)Nc2ccc([N+](=O)[O-])cc2OC)cc1	-20.7% (inactive)
O=C(CN1C(=O)COc2ccccc21)NCCCN1CCN(Cc2ccccc2)CC1	4.6% (inactive)
O=c1[nH]c2ccccc2n2c(-c3ccccc3)nnc12	84.7% (active)
O=C(Nc1ccccc1OC(F)F)c1ccc(F)cc1	109% (active)
CC(=O)C1=C(c2ccc(Br)cc2)C(=O)c2ccccc2C1=O	80.3% (active)
O=S(=O)(Nc1ccc(N2CCCCC2)cc1)c1ccccc1	17% (inactive)
O=C1CCCN1c1nccs1	-4.2% (inactive)

Reference: PubChem BioAssay AID1209 (Sanford-Burnham Center for Chemical Genomics, 2008)
